In PMC4336329 (PLoS ONE, 2015):
The campaign covered roughly 310,000 compounds. About 2,200 (0.71%) showed an effect of 50% or more. Effects have a minus sign here. This is one part of a sample in which strong results are shown more often than they occur.

What follows are compounds tested against human ether-à-go-go-related gene (hERG) potassium channel (human, UniProt Q12809) (assay: primary screen, population patch clamp on CHO cells stably expressing hERG; higher = less effect of the substance).
Chain of human ether-à-go-go-related gene (hERG) potassium channel (Q12809 whole entry, looked up): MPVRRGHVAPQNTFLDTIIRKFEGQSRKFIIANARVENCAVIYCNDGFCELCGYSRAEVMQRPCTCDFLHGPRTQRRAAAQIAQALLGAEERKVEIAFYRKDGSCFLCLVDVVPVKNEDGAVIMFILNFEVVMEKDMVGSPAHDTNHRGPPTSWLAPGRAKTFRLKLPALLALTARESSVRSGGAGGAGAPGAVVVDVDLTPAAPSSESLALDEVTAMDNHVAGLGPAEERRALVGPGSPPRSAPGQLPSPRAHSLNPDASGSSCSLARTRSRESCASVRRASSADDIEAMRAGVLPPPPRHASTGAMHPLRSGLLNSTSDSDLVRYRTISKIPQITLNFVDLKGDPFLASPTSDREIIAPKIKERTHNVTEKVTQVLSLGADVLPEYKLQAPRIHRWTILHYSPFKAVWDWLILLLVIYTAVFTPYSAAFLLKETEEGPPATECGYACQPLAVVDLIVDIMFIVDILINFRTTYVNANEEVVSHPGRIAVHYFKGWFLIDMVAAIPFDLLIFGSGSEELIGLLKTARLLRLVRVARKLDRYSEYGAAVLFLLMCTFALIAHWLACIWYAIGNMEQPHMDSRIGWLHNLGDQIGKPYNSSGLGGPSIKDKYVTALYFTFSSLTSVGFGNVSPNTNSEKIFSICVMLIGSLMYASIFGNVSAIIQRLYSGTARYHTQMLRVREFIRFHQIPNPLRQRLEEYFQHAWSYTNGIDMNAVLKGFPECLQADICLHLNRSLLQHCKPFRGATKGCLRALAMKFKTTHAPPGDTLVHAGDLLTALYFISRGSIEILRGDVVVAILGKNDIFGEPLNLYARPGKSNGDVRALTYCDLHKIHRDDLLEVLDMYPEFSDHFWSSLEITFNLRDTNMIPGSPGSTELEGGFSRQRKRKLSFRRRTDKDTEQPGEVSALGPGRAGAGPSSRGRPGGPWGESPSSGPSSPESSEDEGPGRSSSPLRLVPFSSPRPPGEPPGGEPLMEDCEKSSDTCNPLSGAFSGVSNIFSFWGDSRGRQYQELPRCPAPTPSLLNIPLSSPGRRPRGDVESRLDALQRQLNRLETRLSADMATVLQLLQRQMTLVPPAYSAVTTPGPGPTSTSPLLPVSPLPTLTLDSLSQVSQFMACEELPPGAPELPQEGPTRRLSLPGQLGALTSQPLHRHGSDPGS

Compound | hERG current change (%, negative = inhibition) at 1uM [%]
Cc1cc(C)cc(NC(=S)NC2CC3CCCC(C2)N3C2CCCC2)c1 (stereo not drawn) | -52.3
O=C1CC2(CCN(C(=O)C3CC(=O)N(c4ccc(F)cc4)C3)CC2)Oc2ccccc21 (stereo not drawn) | -73.6
O=C(Cn1ncc2c1-c1ccccc1OC2)N1CCN(Cc2ccccc2)CC1 | -58
COc1cc(NC(=O)C(C)Oc2ccccc2)c(OC)cc1NC(=O)c1ccccc1 (stereo not drawn) | 13.2
COc1ccc(OCCSc2nc(C)c(Cc3ccccc3)c(=O)[nH]2)cc1 | 7.38
CCCNCc1cc(Br)ccc1OCC(=O)NCCc1ccccc1 | -10.7
COc1cc(C(=O)N/N=C/c2ccc(OC)c(CN3CCN(c4ccc(F)cc4)CC3)c2)ccc1O | -52.4
O=C(c1cc([N+](=O)[O-])ccc1N1CCOCC1)N1CCOCC1 | 12.4
Cc1ccc(/C=N\NC(=O)CCc2n[nH]c(=O)[nH]c2=O)o1 | 10.9
COc1ccc(-c2c[n+]3c(n2-c2ccccc2)CCCCC3)cc1.[Br-] | 2.74
COc1ccc(C(=O)N2CCCN(C)CC2)cc1S(=O)(=O)N1CCCc2ccccc21 | 1.09
CCOC(=O)C(CC)Sc1nc2c(c(=O)[nH]c(=O)n2C)n1CCc1ccccc1 (stereo not drawn) | -30.9
O=C(CSc1ccc(-c2ccccc2)nn1)Nc1ccc2c(c1)OCCO2 | 8.92
CC(=O)c1cccc(NC(=O)C2CCN(S(C)(=O)=O)CC2)c1 | 10.7
Cc1c(CCC(=O)NC2CC2)c(=O)oc2c(C)c(O)ccc12 | 22.9
COc1ccc2[nH]c(=O)c(C(c3nnnn3C3CCCC3)N(C)C3CCCCC3)cc2c1 (stereo not drawn) | -3.8
CC(C)Oc1ccc(/C(O)=C2/C(=O)C(=O)N(Cc3cccnc3)C2c2ccco2)cc1 (stereo not drawn) | 14.2
CCOc1ccc(N2CC(C(=O)Nc3ccccc3N3CCOCC3)CC2=O)cc1 (stereo not drawn) | 4.41
COC(=O)CSc1nnc(CSc2nc(C)cc(C)n2)n1Cc1ccco1 | 11.5
Cc1ccc(SC[C@H](Cc2ccccc2)N2CCN(CCc3ccccc3)CCC2=O)cc1 | 8.27

Compound | hERG current change (%, negative = inhibition) at 1uM [%]
CCn1c(SCC(=O)NCCc2ccccc2)nnc1C(C)C | 12
O=C(C1CCN(CCCc2ccccc2)CC1)N(CCc1ccccc1)Cc1ccccc1.O=C(O)C(=O)O | -75
COc1ccc(CN2CCOCCOCCOCCOCCOCC2)cc1 | 7.46
Cc1ccccc1-c1nc(CN2CCC(C(=O)NCCC3=CCCCC3)CC2)c(C)o1 | -32
Cc1nc(N2CCN(S(=O)(=O)c3ccccc3)CC2)c2cc(-c3ccccc3)sc2n1 | 2.54
Cl.NCCCCC(=O)O | 11.5
Cc1c(NC(=O)c2ccc3c4c(cccc24)CC3)c(=O)n(-c2ccccc2)n1C | 15.3
Cc1ccc(S(=O)(=O)Nc2ccc(C(=O)NCc3cccnc3)cc2)cc1 | 10.9
COc1ccc(C(=O)N2N=C(c3cccc(NS(C)(=O)=O)c3)CC2c2cccs2)cc1 (stereo not drawn) | -22.1
CC(Cc1ccccc1Sc1ccccc1)N(C)C.O=C(O)/C=C\C(=O)O (stereo not drawn) | -60.6
Nc1nc(CN2CCN(Cc3ccccc3)CC2)nc(Nc2ccccc2)n1 | -56.3
CCOc1ccccc1CN1CCN(Cc2ccc3cc(F)ccc3n2)CC1CCO (stereo not drawn) | -44.1
CCOc1ccccc1Nc1nc(N)nc(CN2CCCCC2C)n1 (stereo not drawn) | -9.01
COc1cc(C(=O)N2CCN(CCCc3ccccc3)CC2)cc(OC)c1OC | 3.21
OCC1(CCOc2ccccc2)CCN(Cc2cn[nH]c2-c2ccc(F)cc2)CC1 | -46.3
COc1ccc(O)c(C2(O)C(=O)c3ccccc3C2=O)c1 | 14.2
O=C(COC(=O)c1ccccn1)NC(=O)c1ccccc1 | -5.45
CCN(CC(=O)NCc1ccc(Cl)cc1)C(=O)CCC(=O)c1ccc(C)cc1 | -8.96
Cc1ccc(S(=O)(=O)N(C)Cc2ccc(-c3nnc4n3CCC4)cc2)cc1 | 0.889
CCOc1cc(/C=C2/C(=N)N3C(=NC2=O)SN=C3S(C)(=O)=O)ccc1OS(=O)(=O)c1ccccc1 | 17.3

Compound | hERG current change (%, negative = inhibition) at 1uM [%]
CC(C)C(=O)N1CCN(c2nc(-c3ccc(Cl)cc3)cs2)CC1 | -69.6
COc1ccc2nc3ccccc3nc2c1NC(=O)c1ccccc1Cl | -1.38
CCn1cc(CN2CCC(n3nccc3NC(=O)c3ccccc3OC)CC2)cn1 | -53.5
COc1ccc(-c2nsc(SCC(=O)Nc3ccc4c(c3)OCO4)n2)cc1 | 15
O=C(N/C(=C\c1ccc([N+](=O)[O-])cc1)C(=O)N1CCOCC1)c1cccc(Br)c1 | -79
CC(C)(C)n1nc2c(c1NC(=O)c1ccc(C(F)(F)F)cc1)CS(=O)(=O)C2 | -9.67
COc1ccccc1C(=O)C1CCCN(Cc2ccc(Oc3ncccn3)cc2)C1 (stereo not drawn) | -0.388
CCCCCCOc1ccc(CN2CCN(C)CC2)cc1 | -0.56
CCCCCn1c(NC(=O)c2ccco2)c(C(=O)OCC)c2nc3ccccc3nc21 | -73.9
COc1cc(OC)cc(C(=O)N2CCN(Cc3ccccc3Br)CC2)c1 | 9.25
Cc1c(CCOC(=O)CC23CC4CC(CC(C)(C4)C2)C3)sc[n+]1CC(=O)c1ccccc1.[Br-] | -5.09
COc1cc(OC)cc(C(=O)Oc2ccc(/C=N/Nc3nc4ccccc4s3)cc2OC)c1 | 0.482
CCCN1Cc2cccc(C(N)=O)c2C1=O | 3.15
COc1cc(CN2CCN(c3ccccc3C)CC2)cc([N+](=O)[O-])c1O | 7.17
O=C(CCc1ccccc1)Nc1ccnn1C1CCN(C/C=C/c2ccccc2)CC1 | -24.2
CC(=O)c1cccc(OCC(O)CN2CC=C(c3ccccc3)CC2)c1.O=C(O)C(=O)O (stereo not drawn) | -50
COc1ccc(CCNC2CC(=O)N(CCc3ccc(OC)c(OC)c3)C2=O)cc1 (stereo not drawn) | 7.42
COc1ccc(NC(=O)N2CCC(CO)(CC3CCCCO3)CC2)c(OC)c1 (stereo not drawn) | 9.96
CCOC(=O)c1sc(NC(=S)NC(=O)c2cccc(Cl)c2)c(C(=O)OCC)c1C | 1.03
O=C(Nc1ccccc1N1CCN(C(=O)c2ccc(Cl)cc2)CC1)c1cccc([N+](=O)[O-])c1 | -65.2
